Experiment [1] can be described thus: ATG_DR4_LXR_CIS: Attagene CIS-FACTORIAL HepG2 Assay for human Liver X Receptor (LXR), DR4 submotif (AID 2282929). The note with it: HepG2 Attagene DR4 cis-reporter, mRNA transcription; actives raise or lower the signal. In a few lines: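 HepG2 cells transiently transfected with cis-promoter-driven multiplexed reporter units (DR4 element) were dosed for 24 h. Reporter mRNA was quantified by RT-PCR, fluorescent primer extension, HpaI digestion and capillary electrophoresis; bidirectional fitting versus DMSO baseline.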

The nature of experiment [2]: ATG_Ets_CIS: Attagene CIS-FACTORIAL HepG2 Assay for human Erythroblast Transformation Specific (ETS) (AID 2282941). The note with it: HepG2 ETS cis-reporter transcription, actives raise or lower the signal. In a few lines: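 Bidirectional fit versus DMSO of reporter mRNA signal, detected by RT-PCR and capillary electrophoresis in HepG2 cells transiently transfected with cis-element reporters and dosed 24 h.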

A short description of experiment [3]: ATG_M_06_CIS: Attagene CIS-FACTORIAL HepG2 Assay for M06 Transcription Factor (Internal Marker) (AID 2282950). The note with it: HepG2 Attagene CIS-FACTORIAL M06 internal marker reporter; actives raise or lower the signal. In a few lines:
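One of many multiplexed endpoints: HepG2 reporter mRNA after 24 h dosing, detected by RT-PCR and capillary electrophoresis fluorescence; gain or loss of signal analysed against DMSO.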

The target in experiment [4] is Hypoxia-inducible factor 1-alpha (Homo sapiens) (UniProt Q16665). Nature of the experiment: ATG_HIF1a_CIS: Attagene CIS-FACTORIAL HepG2 Assay for human Hypoxia Inducible Factor 1 (HIF1A) (AID 2282951). To be noted: HepG2 Attagene cis-factorial HIF1a reporter transcription; actives raise or lower the signal. A digest of the protocol: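 HepG2 cells transiently transfected with multiplexed cis-promoter reporter units; reporter mRNA read 24 h after dosing by RT-PCR, 6-FAM primer-extension labelling, HpaI digestion and capillary electrophoresis. Bidirectional fit versus DMSO baseline.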

The target of experiment [5] is Hepatocyte nuclear factor 6 (Homo sapiens) (UniProt Q9UBC0). Nature of the experiment: ATG_HNF6_CIS: Attagene CIS-FACTORIAL HepG2 Assay for human Hepatocyte Nuclear Factor 6 (HNF6) (AID 2282952). To be noted: HepG2 Attagene cis-factorial HNF6 reporter transcription; actives raise or lower the signal. A digest of the protocol: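 Readout: fluorescent reporter-transcript fragments resolved by capillary electrophoresis after RT-PCR, reflecting endogenous factor activity in transfected HepG2. Exposure 24 h. Gain or loss of signal fitted bidirectionally against DMSO.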

Experiment [6] concerns the target Heat shock factor protein 1 (Homo sapiens) (UniProt Q00613). Nature of the experiment: ATG_HSE_CIS: Attagene CIS-FACTORIAL HepG2 Assay for human Heat Shock Transcription Factor 1 (HSE) (AID 2282953). To be noted: HepG2 HSE cis-reporter, Attagene RNA transcription; actives raise or lower the signal. In a few lines:
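Using HepG2 with transfected cis-driven reporter constructs, compound effects on endogenous factor activity are scored as reporter mRNA change at 24 h. Detection: RT-PCR, HpaI digestion, capillary electrophoresis; bidirectional fitting to DMSO.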

Experiment [7] is described as follows: ATG_TA_CIS: Attagene CIS-FACTORIAL HepG2 Assay for human TA Basal Promoter (AID 2282964). The note with it: HepG2 Attagene CIS-factorial TA basal promoter reporter; actives raise or lower the signal. In a few lines: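 Transient MRTU transfection of HepG2 preceded 24 h compound exposure. Reporter mRNA levels were then read by RT-PCR with capillary electrophoresis, and this background-control endpoint was fitted bidirectionally to DMSO.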

A short description of experiment [8]: ATG_TCF_b_cat_CIS: Attagene CIS-FACTORIAL HepG2 Assay for human T-Cell-Factor with beta-catenin (TCF/b-cat) (AID 2282965). The note with it: HepG2 TCF/beta-catenin cis-reporter transcription, actives raise or lower the signal. A digest of the protocol:
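Endogenous transcription factor activity is captured through cis-promoter reporter constructs transiently introduced into human HepG2 liver cells. Induced reporter mRNA is measured after 24 h and fitted bidirectionally relative to DMSO.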

A short description of experiment [9]: ATG_TAL_CIS: Attagene CIS-FACTORIAL HepG2 Assay for human TAL Basal Promoter (AID 2282966).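 Further: background control endpoint measuring basal TAL promoter reporter mRNA not a specific factor.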 To be noted: HepG2 Attagene cis-factorial TAL promoter reporter; actives raise or lower the signal. In a few lines:
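HepG2, transient MRTU transfection, 24 h compound exposure; RNA → oligo(dT) RT → PCR → 6-FAM primer extension → HpaI digest → CE fluorescence. Bidirectional curve fit vs DMSO. Background-control readout.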

Experiment [10] can be described thus: ATG_TGFb_CIS: Attagene CIS-FACTORIAL HepG2 Assay for human Transforming Growth Factor (TGF) (AID 2282967). To be noted: HepG2 Attagene CIS TGFb reporter, mRNA transcription; actives raise or lower the signal. In a few lines: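 After a 24-hour incubation with compound, transfected HepG2 cells were lysed for RNA; reporter cDNA was amplified, fluorescently end-labeled and separated by CE. DMSO served as baseline for bidirectional fits.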

In experiment [11] the target is X-box-binding protein 1 (Homo sapiens) (UniProt P17861). In words: ATG_Xbp1_CIS: Attagene CIS-FACTORIAL HepG2 Assay for human X-box Binding Protein 1 (XBP1) (AID 2282972). To be noted: HepG2 XBP1 cis-element reporter, Attagene multiplex; actives raise or lower the signal. In a few lines: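 Changes in reporter transcript abundance, read by RT-PCR and capillary electrophoresis, reflect endogenous transcription factor activity. Transfected HepG2 cells received compound for 24 hours; DMSO defined baseline for bidirectional analysis.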

The target of experiment [12] is Transcriptional activator Myb (Homo sapiens) (UniProt P10242). In words: ATG_Myb_CIS: Attagene CIS-FACTORIAL HepG2 Assay for human Myeloblastosis (Myb) Proto-Oncogene Transcription Factor (AID 2282986). The note with it: HepG2 Attagene CIS-FACTORIAL Myb reporter transcription; actives raise or lower the signal. In a few lines:
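HepG2 cells were transiently transfected with cis-regulated multiple reporter transcription units reflecting endogenous Myb activity, then exposed to compound for 24 hours. Reporter mRNA was measured by RT-PCR with capillary electrophoresis; bidirectional fitting versus DMSO baseline.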

The target in experiment [13] is Nuclear respiratory factor 1 (Homo sapiens) (UniProt Q16656). In words: ATG_NRF1_CIS: Attagene CIS-FACTORIAL HepG2 Assay for human Nuclear Respiratory Factor 1 (NRF1) Orphan Gene (AID 2282987). The note with it: HepG2 NRF1 cis-element reporter, Attagene multiplex; actives raise or lower the signal. In a few lines:
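HepG2 cells transiently transfected with multiple reporter transcription units under cis-regulatory promoter control, so endogenous transcription-factor activity is read. After 24 h compound exposure, reporter mRNA quantified by RT-PCR, fluorescent labelling, HpaI digestion and capillary electrophoresis; bidirectional fitting versus DMSO.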

The target of experiment [14] is Myc proto-oncogene protein (Homo sapiens) (UniProt P01106). In words: ATG_Myc_CIS: Attagene CIS-FACTORIAL HepG2 Assay for human Myelocytomatosis (Myc) Proto-Oncogene Transcription Factor (AID 2282990). The note with it: HepG2, Attagene cis-reporter transcription factor activity; actives raise or lower the signal. In a few lines:
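HepG2, transient MRTU transfection (cis promoters, endogenous TFs); 24 h dosing; TriZol RNA → oligo(dT) RT → PCR → 6-FAM primer extension → HpaI cut → CE. Bidirectional fit vs DMSO.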

A short description of experiment [15]: ATG_NRF2_ARE_CIS: Attagene CIS-FACTORIAL HepG2 Assay for human Nuclear Factor Erythroid 2 Related Factor 2 (NFR2) response to Antioxidant Response Elements (ARE) (AID 2282992). The note with it: HepG2 Attagene ARE/NRF2 reporter, transcription factor activity; actives raise or lower the signal. A digest of the protocol:
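Using transiently transfected HepG2 cells exposed for 24 h, reporter mRNA levels were determined by RT-PCR with fluorescent primer extension and capillary electrophoresis, analysed for gain or loss of signal against DMSO.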

Experiment [16] is described as follows: ATG_Oct_MLP_CIS: Attagene CIS-FACTORIAL HepG2 Assay for human Octamer-Binding Transcription Factor (Oct) (AID 2282993). To be noted: HepG2 Attagene cis-factorial Oct reporter, mRNA; actives raise or lower the signal. In a few lines:
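Transfected HepG2 cells, 24 h treatment. Reporter mRNA quantified by RT-PCR–capillary electrophoresis; bidirectional fitting against DMSO.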

Experiment [17] concerns the target Cellular tumor antigen p53 (Homo sapiens) (UniProt P04637). In words: ATG_p53_CIS: Attagene CIS-FACTORIAL HepG2 Assay for human p53 Transcription Factor (AID 2282994). To be noted: HepG2 p53 cis-element reporter, Attagene mRNA; actives raise or lower the signal. In a few lines:
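In HepG2 cells, reporter transcription units under cis-regulatory promoters were transiently introduced. Following 24 h treatment, RNA was processed to labelled, digested cDNA fragments read by capillary electrophoresis; fitting was bidirectional versus DMSO.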

For experiment [18], the target named is Nuclear receptor subfamily 1 group I member 2 (Homo sapiens) (UniProt O75469). Nature of the experiment: ATG_PXR_TRANS: Attagene TRANS-FACTORIAL HepG2 Assay for human Pregnane X Receptor (PXR) (AID 2283008; active means hit-call score of the fitted dose curve at least 0.9, where 1 is the maximum). A digest of the protocol: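 Multiplexed TRANS reporter panel in HepG2; this component tracks PXR-Gal4-driven reporter mRNA after 24 h dosing, measured by RT-PCR with capillary electrophoresis fluorescence, fitted against DMSO.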

Experiment [19] can be described thus: ATG_XTT_Cytotoxicity: Cytotoxicity Assessment in the Attagene TRANS-FACTORIAL HepG2 Assay (AID 2283584; active means hit-call score of the fitted dose curve at least 0.9, where 1 is the maximum). A digest of the protocol:
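XTT readout of cell number in transfected HepG2 cells, 24 h post-dosing; DMSO serves as negative control and baseline, with activity taken as loss of viability signal.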

Experiment [20] is described as follows: ATG_Sox_CIS: Attagene CIS-FACTORIAL HepG2 Assay for human SRY-box transcription factor (SOX) (AID 2282960). The note with it: HepG2 Attagene cis-factorial SOX reporter, mRNA; actives raise or lower the signal. In a few lines:
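HepG2 cells transiently transfected with cis-element-driven multiple reporter transcription units, dosed 24 h; reporter mRNA measured by RT-PCR, FAM labelling, HpaI digestion and capillary electrophoresis. Bidirectional fit versus DMSO baseline.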

This note sets out measurements from PubChem BioAssay (EPA / NIEHS).

Results filed as inconclusive are left out. Active and inactive are the calls of the source. How the source made its calls, unless noted: active means hit-call score of the fitted dose curve at least 0.9, where 1 is the maximum; inactive means score below 0.9.

X-box-binding protein 1 (Homo sapiens), sequence (P17861 whole entry, looked up): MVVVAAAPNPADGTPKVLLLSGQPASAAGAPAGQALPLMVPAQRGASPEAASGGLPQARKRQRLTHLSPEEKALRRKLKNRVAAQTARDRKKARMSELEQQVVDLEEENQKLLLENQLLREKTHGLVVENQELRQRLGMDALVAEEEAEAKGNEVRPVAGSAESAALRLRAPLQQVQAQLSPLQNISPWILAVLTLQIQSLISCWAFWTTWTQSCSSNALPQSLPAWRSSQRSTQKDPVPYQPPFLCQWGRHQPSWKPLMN
Hepatocyte nuclear factor 6 (Homo sapiens), sequence (Q9UBC0 whole entry, looked up, the tested form may be a part): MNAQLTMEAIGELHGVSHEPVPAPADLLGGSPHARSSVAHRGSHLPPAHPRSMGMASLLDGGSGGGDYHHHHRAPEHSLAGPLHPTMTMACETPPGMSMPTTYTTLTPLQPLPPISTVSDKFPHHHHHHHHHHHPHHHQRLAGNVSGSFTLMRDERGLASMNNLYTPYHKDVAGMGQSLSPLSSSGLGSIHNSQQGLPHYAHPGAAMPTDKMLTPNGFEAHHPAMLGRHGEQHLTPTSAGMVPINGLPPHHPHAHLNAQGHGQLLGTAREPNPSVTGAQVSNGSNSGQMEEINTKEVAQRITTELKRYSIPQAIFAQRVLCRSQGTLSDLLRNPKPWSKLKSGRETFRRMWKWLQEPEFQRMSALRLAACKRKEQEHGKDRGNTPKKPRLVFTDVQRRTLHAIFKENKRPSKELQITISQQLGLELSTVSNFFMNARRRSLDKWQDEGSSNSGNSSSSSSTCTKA
Nuclear respiratory factor 1 (Homo sapiens), sequence (Q16656 whole entry, looked up): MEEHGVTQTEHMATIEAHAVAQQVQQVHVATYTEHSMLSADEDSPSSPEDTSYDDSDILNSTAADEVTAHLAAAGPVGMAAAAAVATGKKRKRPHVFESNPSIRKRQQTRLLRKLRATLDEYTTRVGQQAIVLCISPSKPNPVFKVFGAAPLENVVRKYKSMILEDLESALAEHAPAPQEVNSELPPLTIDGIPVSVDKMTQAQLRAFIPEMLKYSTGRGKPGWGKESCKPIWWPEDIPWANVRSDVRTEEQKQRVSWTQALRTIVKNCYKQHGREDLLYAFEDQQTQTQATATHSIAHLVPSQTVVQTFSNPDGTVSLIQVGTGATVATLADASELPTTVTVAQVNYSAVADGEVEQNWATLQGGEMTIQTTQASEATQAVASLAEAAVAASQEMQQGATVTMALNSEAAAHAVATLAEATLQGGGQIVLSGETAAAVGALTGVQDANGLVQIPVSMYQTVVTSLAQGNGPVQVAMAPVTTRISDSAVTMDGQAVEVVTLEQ
Cellular tumor antigen p53 (Homo sapiens), sequence (P04637 whole entry, looked up, the tested form may be a part): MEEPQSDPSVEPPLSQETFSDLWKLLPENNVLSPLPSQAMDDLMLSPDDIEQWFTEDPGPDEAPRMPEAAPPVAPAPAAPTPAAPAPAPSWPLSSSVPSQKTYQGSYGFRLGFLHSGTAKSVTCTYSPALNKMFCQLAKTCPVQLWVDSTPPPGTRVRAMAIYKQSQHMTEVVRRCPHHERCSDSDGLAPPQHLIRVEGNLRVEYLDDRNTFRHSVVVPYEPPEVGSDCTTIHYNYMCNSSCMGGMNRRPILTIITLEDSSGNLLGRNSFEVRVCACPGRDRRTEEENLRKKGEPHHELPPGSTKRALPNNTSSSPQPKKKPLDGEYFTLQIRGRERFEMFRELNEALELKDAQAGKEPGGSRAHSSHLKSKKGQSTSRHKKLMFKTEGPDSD
Nuclear receptor subfamily 1 group I member 2 (Homo sapiens), sequence (O75469 whole entry, looked up, the tested form may be a part): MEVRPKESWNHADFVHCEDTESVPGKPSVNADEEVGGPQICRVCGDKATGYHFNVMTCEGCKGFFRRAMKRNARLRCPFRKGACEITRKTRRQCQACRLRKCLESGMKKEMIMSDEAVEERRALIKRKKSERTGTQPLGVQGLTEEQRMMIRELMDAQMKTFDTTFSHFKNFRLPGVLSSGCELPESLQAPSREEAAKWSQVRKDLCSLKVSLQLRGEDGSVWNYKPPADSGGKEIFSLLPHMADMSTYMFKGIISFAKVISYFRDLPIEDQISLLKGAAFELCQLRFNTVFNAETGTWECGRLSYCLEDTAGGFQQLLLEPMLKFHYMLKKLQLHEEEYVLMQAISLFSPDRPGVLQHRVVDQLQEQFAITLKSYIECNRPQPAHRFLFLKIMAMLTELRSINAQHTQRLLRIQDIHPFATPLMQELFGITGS
Transcriptional activator Myb (Homo sapiens), sequence (P10242 whole entry, looked up): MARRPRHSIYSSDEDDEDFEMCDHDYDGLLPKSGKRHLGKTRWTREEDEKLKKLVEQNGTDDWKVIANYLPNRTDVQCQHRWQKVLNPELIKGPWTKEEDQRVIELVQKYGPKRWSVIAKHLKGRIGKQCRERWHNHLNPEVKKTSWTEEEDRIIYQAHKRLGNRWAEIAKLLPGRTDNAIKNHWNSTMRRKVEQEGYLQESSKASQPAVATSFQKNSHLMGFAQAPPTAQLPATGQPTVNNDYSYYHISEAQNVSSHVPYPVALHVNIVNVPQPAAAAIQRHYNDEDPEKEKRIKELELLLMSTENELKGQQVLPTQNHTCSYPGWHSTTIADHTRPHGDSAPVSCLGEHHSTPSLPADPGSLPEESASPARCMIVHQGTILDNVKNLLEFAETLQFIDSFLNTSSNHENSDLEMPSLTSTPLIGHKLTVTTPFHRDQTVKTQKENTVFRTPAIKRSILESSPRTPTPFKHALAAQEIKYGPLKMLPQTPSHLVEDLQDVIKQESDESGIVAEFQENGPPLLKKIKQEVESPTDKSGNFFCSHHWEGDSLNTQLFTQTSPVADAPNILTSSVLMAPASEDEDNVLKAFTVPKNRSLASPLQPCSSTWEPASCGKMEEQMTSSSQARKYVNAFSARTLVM
Heat shock factor protein 1 (Homo sapiens), sequence (Q00613 whole entry, looked up): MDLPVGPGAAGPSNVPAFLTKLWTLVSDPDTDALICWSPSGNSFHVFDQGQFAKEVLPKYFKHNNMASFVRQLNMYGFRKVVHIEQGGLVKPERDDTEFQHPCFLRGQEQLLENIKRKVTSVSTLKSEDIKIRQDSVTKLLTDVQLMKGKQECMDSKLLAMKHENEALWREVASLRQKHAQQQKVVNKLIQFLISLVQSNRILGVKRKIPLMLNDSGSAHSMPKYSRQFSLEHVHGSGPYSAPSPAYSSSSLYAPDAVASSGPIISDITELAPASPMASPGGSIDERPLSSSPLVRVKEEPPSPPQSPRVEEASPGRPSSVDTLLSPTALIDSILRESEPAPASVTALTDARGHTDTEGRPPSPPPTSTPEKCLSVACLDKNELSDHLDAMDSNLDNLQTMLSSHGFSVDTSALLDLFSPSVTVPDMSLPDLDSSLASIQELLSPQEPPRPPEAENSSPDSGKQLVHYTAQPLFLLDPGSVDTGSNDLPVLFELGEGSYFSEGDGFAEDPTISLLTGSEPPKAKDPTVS
Myc proto-oncogene protein (Homo sapiens), sequence (P01106 whole entry, looked up): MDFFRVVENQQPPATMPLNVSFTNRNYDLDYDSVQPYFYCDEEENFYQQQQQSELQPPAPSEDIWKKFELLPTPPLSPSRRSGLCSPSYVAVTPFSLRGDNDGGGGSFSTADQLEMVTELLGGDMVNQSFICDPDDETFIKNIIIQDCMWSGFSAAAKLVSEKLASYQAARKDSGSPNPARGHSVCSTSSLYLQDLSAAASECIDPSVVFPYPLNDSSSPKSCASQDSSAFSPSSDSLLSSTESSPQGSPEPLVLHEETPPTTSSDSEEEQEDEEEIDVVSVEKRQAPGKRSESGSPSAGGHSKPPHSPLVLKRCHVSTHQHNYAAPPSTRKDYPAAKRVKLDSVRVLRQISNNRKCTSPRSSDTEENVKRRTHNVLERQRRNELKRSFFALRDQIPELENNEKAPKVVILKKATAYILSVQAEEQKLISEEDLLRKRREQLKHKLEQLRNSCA
Hypoxia-inducible factor 1-alpha (Homo sapiens), sequence (Q16665 whole entry, looked up): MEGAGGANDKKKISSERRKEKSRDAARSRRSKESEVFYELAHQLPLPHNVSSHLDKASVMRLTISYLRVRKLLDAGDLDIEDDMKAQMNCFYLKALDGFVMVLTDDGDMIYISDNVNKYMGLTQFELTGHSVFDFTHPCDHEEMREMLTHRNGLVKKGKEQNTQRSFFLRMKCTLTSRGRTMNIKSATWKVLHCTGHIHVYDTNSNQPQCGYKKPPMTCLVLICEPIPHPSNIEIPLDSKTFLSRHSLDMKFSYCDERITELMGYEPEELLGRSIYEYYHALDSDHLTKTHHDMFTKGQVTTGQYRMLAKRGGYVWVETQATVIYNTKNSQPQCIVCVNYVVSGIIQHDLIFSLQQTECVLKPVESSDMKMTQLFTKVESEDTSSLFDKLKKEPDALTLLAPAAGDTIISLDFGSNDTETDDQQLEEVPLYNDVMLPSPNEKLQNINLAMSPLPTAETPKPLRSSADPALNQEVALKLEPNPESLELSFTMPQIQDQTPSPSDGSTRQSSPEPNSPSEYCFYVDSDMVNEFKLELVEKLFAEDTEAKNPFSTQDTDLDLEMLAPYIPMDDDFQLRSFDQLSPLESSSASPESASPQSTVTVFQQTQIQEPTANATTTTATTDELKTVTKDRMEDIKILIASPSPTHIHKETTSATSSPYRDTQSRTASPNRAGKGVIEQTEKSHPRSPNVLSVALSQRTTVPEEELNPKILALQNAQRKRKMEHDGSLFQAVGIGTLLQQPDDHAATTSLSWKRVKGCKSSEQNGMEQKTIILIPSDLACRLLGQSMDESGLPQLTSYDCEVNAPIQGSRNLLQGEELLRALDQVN

In the case of `Cc1ccccc1S(N)(=O)=O`, the result in experiment [1], in [2], in [3], in experiment [4], in experiment [5] and in experiment [6] was inactive. Besides, the compound was classed as inactive in experiment [7], in experiment [8], in [9], in experiment [10], in [11] and in experiment [12]. The compound was classed as inactive in [13], in experiment [14], in experiment [15], in [16], in experiment [17] and in experiment [18]. Also, the outcome in experiment [19] was inactive.

`C=C(C)C(=O)OCCCCCC`: the outcome in [1], in [2], in experiment [4], in experiment [5], in experiment [6] and in experiment [20] was inactive. Besides, the call in [7], in experiment [8], in experiment [10], in experiment [11], in experiment [12] and in experiment [13] was inactive. Further, the call in experiment [14], in experiment [15], in experiment [16], in experiment [17] and in [19] was inactive.

For orientation: AC50 means the concentration giving half of the maximal activity seen. As for `CCCCCCCCCCC1CO1` (configuration not stated), the call in [1], in experiment [2], in experiment [3], in experiment [4], in experiment [5] and in experiment [6] was inactive. The outcome in experiment [20], in [8], in [10], in [11], in experiment [12] and in experiment [13] was inactive. Besides, the call in experiment [14], in [16], in experiment [17], in experiment [18] and in experiment [19] was inactive. The concentration at half-maximal activity (AC50) was 153 µM (active) in [7] and 128 µM (active) in experiment [15].

With `O=C(O)c1nc(Cl)c(Cl)c(Cl)c1Cl`, the compound was called inactive in [1], in experiment [2], in experiment [3], in [4], in [5] and in experiment [6]. Also, the outcome in experiment [20], in experiment [7], in experiment [8], in [9], in experiment [10] and in experiment [11] was inactive. In addition, the compound was called inactive in experiment [12], in experiment [13], in experiment [14], in [16] and in experiment [18]. Moreover, the AC50 in experiment [15] was 15.3 µM (active).

As for `O=[N+]([O-])c1ccccc1C(F)(F)F`, the compound was called inactive in [1], in [5], in [6], in [20], in experiment [7] and in experiment [8]. The compound was called inactive in [9], in [10], in [11], in [12], in experiment [13] and in [14]. Besides, the compound was classed as inactive in [15], in experiment [16], in [17], in experiment [18] and in [19]. Besides, the AC50 in experiment [4] was 48.9 µM (active).

For the compound `c1cc(N(CC2CO2)CC2CO2)ccc1Cc1ccc(N(CC2CO2)CC2CO2)cc1` (configuration not stated), the AC50 in experiment [1] was 27.3 µM (active); in [4] it was 6.64 µM (active); in experiment [6] it was 18.6 µM (active); in experiment [7], 26.1 µM (active); in [8], 26.1 µM (active); in experiment [11] it was 6.26 µM (active). The AC50 in [16] was 8.18 µM (active); in experiment [17], 20.8 µM (active). Also, the compound was classed as inactive in [2], in [5], in experiment [9], in experiment [10], in experiment [12] and in [13]. Also, the outcome in [14], in experiment [15], in [18] and in experiment [19] was inactive.

As for `Cc1cc(-n2nc3ccc(Cl)cc3n2)c(O)c(C(C)(C)C)c1`, the call in experiment [1], in experiment [2], in experiment [3], in [4], in experiment [5] and in experiment [6] was inactive. The compound was called inactive in [7], in [8], in experiment [10], in experiment [11], in experiment [12] and in [13]. The outcome in [14], in experiment [15], in experiment [16], in [17], in [18] and in [19] was inactive.
